Experimental data reported in ChEMBL document CHEMBL4888484, “Replenishing the malaria drug discovery pipeline: Screening and hit evaluation of the MMV Hit Generation Library 1 (HGL1) against asexual blood stage Plasmodium falciparum ,using a nano luciferase reporter read-out” (2022).
Hit rate of the full screen: of about 150,000 compounds, about 540 (0.36%) showed an effect of 50% or more. Only a selection was taken, and strong results are over-represented in it overall.

tested on: Plasmodium falciparum; test: Primary screen in NF54 nanoGlo assay, in single point, at 2uM, 72h; a lower Z score goes with more inhibition; format: functional, Erythrocyte; conditions: timepoint 72 hour

Q: How did the “% Inhibition” value turn out when `CCn1c(-n2nc(C)nc2[C@H]2CCS(=O)(=O)C2)nc2ccccc21` was run?
A: 4%

Q: What about the Z score of the same compound?
A: -0.76

Q: `COc1ccc(-c2nc(C)c(C(=O)Nc3n[nH]c(CC(C)C)n3)s2)cc1OC` was tested. Which “% Inhibition” value did it give?
A: 15%

Q: And the Z score?
A: -2.32

Q: Which “% Inhibition” value does the source give for `NC(=NCCOc1ncc(Cl)cc1Cl)N1CCOCC1` here?
A: -11%

Q: And the Z score?
A: 1.79

Q: How did the “% Inhibition” value turn out when `O=S(=O)(Nc1cccc2ccccc12)c1cccs1` was run?
A: 35%

Q: What about the Z score of the same compound?
A: -3.95

Q: Which results are given for `COc1ncnc2c1CN(C(=O)NCC1(Cc3ccccc3)CCC1)CC2`?
A: % Inhibition: 29%; Z score: 1.68

Q: With `Cc1ccc(-n2nnnc2C2(NC(C)C)CCCC2)cc1` as the compound, how does the “% Inhibition” value read?
A: -3%

Q: What about the Z score of the same compound?
A: 0.43

Q: For `Cc1ccccc1NC(=O)CN1CCN(Cc2ccccc2)S1(=O)=O`, which “% Inhibition” value is on record?
A: -18%

Q: And the Z score?
A: 1.6

Q: Which “% Inhibition” value does the source give for `Cc1ccc(CCC(=O)NC(c2ccccc2)C(C)C(=O)O)o1` (centres undefined) here?
A: 5%

Q: What about the Z score of the same compound?
A: -0.67

Q: With `CC(C)[C@H](NC(=O)[C@H](Cc1ccccc1)n1cnnn1)c1nc2ccccc2[nH]1` as the compound, how does the “% Inhibition” value read?
A: -15%

Q: And the Z score?
A: 1.85

Q: How did the “% Inhibition” value turn out when `COCC(=O)N1CCc2cc3ccc2[C@@H]1c1cccc(c1)OCCCNC(=O)c1cc(ccc1O)O3` was run?
A: -2%

Q: And the Z score?
A: 0.47

Q: `O=C(CN1CCCN(c2ccc(C(F)(F)F)cn2)CC1)Nc1ccccc1` was tested. Which “% Inhibition” value did it give?
A: 0%

Q: And the Z score?
A: 0.05

Q: Which “% Inhibition” value does the source give for `Cc1nc(-c2ccccc2)cc(N2CCN(CCc3ccccc3)CC2)n1` here?
A: 0%

Q: What about the Z score of the same compound?
A: 0

Q: With `CCN(Cc1noc(C2CCC2)n1)Cc1ccccc1C#N` as the compound, how does the “% Inhibition” value read?
A: -1%

Q: What about the Z score of the same compound?
A: 0.12

Q: With `Cc1ccc(C(N)=O)c(NCC2(N3CCN(C)CC3)CCCC2)n1` as the compound, how does the “% Inhibition” value read?
A: -17%

Q: And the Z score?
A: 1.6

Q: `Cc1nn(C2CCCC2)c2nc(-c3cccs3)[nH]c12` was tested. Which “% Inhibition” value did it give?
A: -10%

Q: And the Z score?
A: 1.39

Q: Which results are given for `CN(c1cnn(C)c1)S(=O)(=O)c1ccccc1`?
A: % Inhibition: -12%; Z score: 1.93

Q: How did the “% Inhibition” value turn out when `COC1CCCC1NC(=O)Nc1ncc(Br)cc1C` (centres undefined) was run?
A: 74%

Q: What about the Z score of the same compound?
A: -9.34

Q: `c1ccc(C2(c3ccccc3)O[C@@H](c3cccnc3)Nc3ccccc32)cc1` was tested. Which “% Inhibition” value did it give?
A: -4%

Q: What about the Z score of the same compound?
A: 0.54

Q: What does the source list for `O=C(c1ccc2c(c1)OCO2)N1CCn2c1nc1ccccc12`?
A: % Inhibition: 72%; Z score: -0.31

Q: `COc1ccc(Cl)cc1C(=O)Nc1cc(C2CC2)nn1-c1nc(C)cc(=O)[nH]1` was tested. Which “% Inhibition” value did it give?
A: 63%

Q: What about the Z score of the same compound?
A: -6.61

Q: Which “% Inhibition” value does the source give for `Cc1cc(NC(=O)c2ccc3ccccc3c2)n(-c2nc3c(c(=O)[nH]2)CCC3)n1` here?
A: 2%

Q: What about the Z score of the same compound?
A: -0.26

Q: For `O=C(NCc1ccc(Br)cc1)NC1CC2OCCCC12` (centres undefined), which “% Inhibition” value is on record?
A: -11%

Q: What about the Z score of the same compound?
A: 1.4

Q: With `CC(C)(C)OC(=O)N1CCC2(CC1)NN=C1C=C(N3CCN(c4ccccc4F)CC3)N=CN12` as the compound, how does the “% Inhibition” value read?
A: 50%

Q: And the Z score?
A: 1.26

Q: What does the source list for `COc1cn(CC(=O)NC2CCN(Cc3ccccc3)CC2)c(CN2CCOCC2)cc1=O`?
A: % Inhibition: 7%; Z score: -0.83

Q: `Cc1cc(C(=O)NCCOc2ccccc2)c(C)s1` was tested. Which “% Inhibition” value did it give?
A: -17%

Q: And the Z score?
A: 2.3

Q: Which “% Inhibition” value does the source give for `Cc1csc(Oc2ccc(N)cc2F)n1` here?
A: -12%

Q: And the Z score?
A: 1.47

Q: For `Cc1cc2[nH]c(=O)[nH]c2cc1S(=O)(=O)NC1CCCCC1`, which “% Inhibition” value is on record?
A: -5%

Q: What about the Z score of the same compound?
A: 0.69

Q: `O=C(Nc1ccccc1C(=O)N1CCCCC1)[C@H]1CCCN(S(=O)(=O)c2cccs2)C1` was tested. Which “% Inhibition” value did it give?
A: 3%

Q: And the Z score?
A: -0.58

Q: Which results are given for `CC(=O)N1CCN(C(=O)NCc2cc(F)ccc2C)C[C@@H](O)C1`?
A: % Inhibition: -9%; Z score: 0.8

Q: How did the “% Inhibition” value turn out when `Cc1ccc(-c2ccc(C(=O)Nc3cccnc3)o2)cc1Cl` was run?
A: -2%

Q: And the Z score?
A: 0.25

Q: Which “% Inhibition” value does the source give for `CCc1noc(C2(n3cccn3)CC2)n1` here?
A: -8%

Q: And the Z score?
A: 0.8

Q: Which “% Inhibition” value does the source give for `Cc1sc2nc(-c3ccccn3)nc(NCC(=O)N3CCC(O)CC3)c2c1-c1ccccc1` here?
A: 25%

Q: And the Z score?
A: -2.12

Q: With `COc1ccc(-c2c(C(F)(F)F)n[nH]c2-c2ccc(OCc3ccccc3F)cc2O)cc1` as the compound, how does the “% Inhibition” value read?
A: 79%

Q: And the Z score?
A: -11.69

Q: Which results are given for `O=C(N[C@H]1CCN(c2cnccn2)C[C@@H]1O)c1ccc2c(c1)OCO2`?
A: % Inhibition: 0%; Z score: 0.01

Q: What does the source list for `CC(=O)c1ccc(CNc2ncc(Cl)cn2)nc1C`?
A: % Inhibition: -16%; Z score: 1.6

Q: With `CO[C@@H]1CCC[C@@H]2CN(C(=O)C3(c4ccccc4)CCCC3)C[C@@H]21` as the compound, how does the “% Inhibition” value read?
A: -4%

Q: What about the Z score of the same compound?
A: 0.35

Q: For `CCCN1C(=O)c2ccccc2N2C(=O)CC[C@@]12C(=O)Nc1ccccc1`, which “% Inhibition” value is on record?
A: 88%

Q: And the Z score?
A: -14.36

Q: Which “% Inhibition” value does the source give for `Cc1n(CC(=O)c2ccccc2)c2ccccc2[n+]1CC(=O)c1ccccc1` here?
A: 59%

Q: What about the Z score of the same compound?
A: -12.26

Q: With `CC(C)c1ccc(CCCNS(N)(=O)=O)cc1` as the compound, how does the “% Inhibition” value read?
A: 7%

Q: What about the Z score of the same compound?
A: -0.97

Q: Which results are given for `OC1=Nc2c(ncn2-c2cc(F)cc(F)c2)[C@@H](c2cccnc2)C1`?
A: % Inhibition: 34%; Z score: -3.88

Q: How did the “% Inhibition” value turn out when `CCn1cc(C(=O)Nc2ccc(OCCN3CC[C@H](C)C3)cc2)cn1` was run?
A: 5%

Q: And the Z score?
A: -0.92

Q: Which “% Inhibition” value does the source give for `O=C(Cc1ccc2[nH]c(=O)[nH]c2c1)N1CCOC[C@@H]1CC1CCC1` here?
A: 2%

Q: And the Z score?
A: -0.19
